# Screen size: about 310,000 compounds; about 14,000 (4.5%) showed an effect of 50% or more. Effects have a minus sign here. For the sample, strong results were picked, then their nearest neighbours and some compounds at random.
# Target: human ether-à-go-go-related gene (hERG) potassium channel (human, UniProt Q12809)
# Experiment: primary screen, population patch clamp on CHO cells stably expressing hERG; higher = less effect of the substance
# 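Also: peak tail current of the secondary pulse compared with the same well before compound.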
# Chain of human ether-à-go-go-related gene (hERG) potassium channel (Q12809 whole entry, looked up): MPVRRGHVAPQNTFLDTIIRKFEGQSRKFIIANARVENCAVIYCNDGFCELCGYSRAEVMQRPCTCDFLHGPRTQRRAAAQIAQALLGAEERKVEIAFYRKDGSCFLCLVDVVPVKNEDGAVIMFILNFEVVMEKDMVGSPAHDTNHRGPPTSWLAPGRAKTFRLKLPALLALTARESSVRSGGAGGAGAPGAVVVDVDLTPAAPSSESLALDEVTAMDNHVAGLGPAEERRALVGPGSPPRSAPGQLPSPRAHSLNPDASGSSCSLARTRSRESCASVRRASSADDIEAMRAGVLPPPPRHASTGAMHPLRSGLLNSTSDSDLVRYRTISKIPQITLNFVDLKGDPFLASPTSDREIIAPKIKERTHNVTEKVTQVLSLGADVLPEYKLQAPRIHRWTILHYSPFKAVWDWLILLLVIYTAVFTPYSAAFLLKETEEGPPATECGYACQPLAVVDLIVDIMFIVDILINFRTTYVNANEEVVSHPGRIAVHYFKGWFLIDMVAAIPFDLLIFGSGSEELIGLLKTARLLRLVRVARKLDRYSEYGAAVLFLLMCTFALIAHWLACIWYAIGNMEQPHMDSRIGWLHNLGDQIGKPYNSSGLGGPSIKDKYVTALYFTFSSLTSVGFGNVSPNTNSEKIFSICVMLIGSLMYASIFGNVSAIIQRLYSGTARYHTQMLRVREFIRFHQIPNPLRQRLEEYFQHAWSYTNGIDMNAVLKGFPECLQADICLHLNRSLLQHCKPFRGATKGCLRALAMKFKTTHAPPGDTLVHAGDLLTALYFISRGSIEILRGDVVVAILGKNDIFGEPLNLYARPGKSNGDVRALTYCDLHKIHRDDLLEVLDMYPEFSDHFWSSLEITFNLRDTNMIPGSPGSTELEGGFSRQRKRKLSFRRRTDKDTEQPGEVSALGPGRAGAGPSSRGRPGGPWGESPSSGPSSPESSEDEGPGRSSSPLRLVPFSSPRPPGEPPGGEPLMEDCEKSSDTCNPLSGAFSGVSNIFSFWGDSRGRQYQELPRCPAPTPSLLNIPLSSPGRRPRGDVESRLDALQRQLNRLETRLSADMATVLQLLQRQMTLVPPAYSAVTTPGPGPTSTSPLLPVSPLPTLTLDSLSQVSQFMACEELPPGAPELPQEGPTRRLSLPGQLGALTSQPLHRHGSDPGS
row,SMILES,"hERG current change (%, negative = inhibition) at 10uM"
1,CN(C)S(=O)(=O)N1CCN(c2ccccc2)CC1,-1.78%
2,COC(=O)CN1C(=O)C(O)(CC(=O)c2cccc(Br)c2)c2ccccc21 (stereo not shown),-11.7%
3,O=C(Nc1ccc2c(c1)OCO2)C1CCN(S(=O)(=O)c2ccc3c(c2)OCCO3)CC1,7.45%
4,[Cl-].c1ccc(Cc2cc[n+](Cc3ccccc3)cc2)cc1,4.13%
5,CN(Cc1nc2ccccc2[nH]1)C(=O)C1CCC(=O)N(CCc2cccc(F)c2)C1 (stereo not shown),4.23%
6,CCn1c(=O)c2ccccc2n(Cc2cccc(C)c2)c1=O,3.93%
7,Br.Cc1ccc(Cn2c(=N)n(CC(=O)c3ccc([N+](=O)[O-])cc3)c3ccccc32)cc1,-4.3%
8,CC(C)C(NC(=O)/C=C/c1ccc(F)cc1)C(C)C,16.1%
9,CCOC(=O)C1C(=O)C=C(c2ccc(C)cc2)CC1c1ccco1 (stereo not shown),5.34%
10,CCOC(=O)C1(CCCc2ccccc2)CCN(CCCn2cccn2)CC1,-79.1%
11,Cc1ccc(C(=O)NCC(=O)OCC(=O)c2ccc3c(c2)NC(=O)CO3)cc1C,-5.7%
12,N/C(=N\OC(=O)c1ccc(=O)n(Cc2ccc(Cl)cc2)c1)c1ccccn1,-33.2%
13,O=C(CN1C(=O)CSc2ccccc21)NC1CCCC1,0.766%
14,COc1ccccc1N1CCN(Cc2nc(N)nc(Nc3ccc(C)c(Cl)c3)n2)CC1,-75.5%
15,O=C(Oc1ccc2ccc(=O)oc2c1)c1ccco1,-73.1%
16,N=c1n(CC(=O)c2ccc(Br)cc2)c2ccccc2n1Cc1ccccc1.[Br-],-9.25%
17,CCC1(c2ccc(C)cc2)NC(=O)N(CC(=O)Nc2cccc(S(=O)(=O)N3CCCC3)c2)C1=O (stereo not shown),0.0785%
18,Cc1ccccc1CN(C)CC(=O)NC(C)CCc1ccccc1 (stereo not shown),-17.2%
19,Clc1ccc(/C=N/c2c(-c3ccc(Cl)cc3)nc3n2CCS3)cc1,1.1%
20,COc1ccc(S(=O)(=O)N2CCC(n3cnc4cc(C(F)(F)F)ccc43)CC2)cc1,-73.1%
21,CCn1c(C)nc2cc(S(N)(=O)=O)ccc21,21.9%
22,Cc1cc(S(=O)(=O)Nc2ccc(C(=O)NCC(c3ccco3)N3CCCCC3)cc2)ccc1F (stereo not shown),-41.2%

row,SMILES,"hERG current change (%, negative = inhibition) at 10uM"
1,COc1cccc(NC(=O)C(Sc2nc3ccccc3c(=O)n2CC(C)C)c2ccccc2)c1 (stereo not shown),11.8%
2,Cc1ccc(C)c(C(=O)CN2C(=O)c3ccccc3C2=O)c1,9.96%
3,Cc1ccc(NC(=S)NCC2CCCO2)cc1C (stereo not shown),-1.97%
4,N#Cc1ccc(OCCN2CCc3ccccc3C2)cc1,-45.2%
5,CC1CCCN(C(=O)C2CCCN(S(=O)(=O)c3cccc4nsnc34)C2)C1 (stereo not shown),2.02%
6,O=S(=O)(NCCC(c1ccc(F)cc1)c1ccco1)c1ccccc1 (stereo not shown),-7.77%
7,COc1ccccc1C(=O)Nc1cc(C)ccc1NC(=O)c1ccco1,-44.4%
8,COc1ccc(CCn2c(N)c(C(=O)NCc3ccco3)c3nc4ccccc4nc32)cc1,0.65%
9,CC1CCN(C(C)C(=O)Nc2ccc(S(=O)(=O)N3CCCC3)cc2)CC1 (stereo not shown),-6.3%
10,COc1ccc(-c2cn3c(C)c(C(=O)NC(C)C)sc3n2)cc1,6.65%
11,Cc1nc(NCCCn2ccnc2)c2ccccc2n1.Cl,3.46%
12,Cc1ccc(-n2c(SCC(=O)N3CCOCC3)nnc2-c2ccncc2)cc1C,-10.6%
13,COc1ccc(C(=O)N/N=C/c2ccc(OC)c(COc3ccc(F)cc3)c2)cc1,-35.2%
14,CC(NC(=O)c1ccc2ccccc2n1)c1ccccc1 (stereo not shown),-6.17%
15,Cc1ccc(-c2cc(C(=O)OCC(=O)N(C)C3CCS(=O)(=O)C3)c3ccccc3n2)o1 (stereo not shown),-19.1%
16,Clc1cccc(CN2CCCCCC2)c1,12.3%
17,CSc1ccc(/C=C2\C(=N)N3N=C(CC(=O)N4CCOCC4)SC3=NC2=O)cc1,14.2%
18,O=C(CCN1CCN(c2ccccn2)CC1)Nc1ccc(F)cc1,-42.5%
19,C=CCNC(=O)C1CCN(c2cc(C)nc(-c3ccccc3)n2)CC1,-58.2%
20,CCCCn1c(N)c(N(CCC(C)C)C(=O)COC(=O)c2ccccc2)c(=O)[nH]c1=O,3.79%
21,OCCC1CN(CCCc2ccccc2)CCN1Cc1ccccc1 (stereo not shown),-64%
